PubChem BioAssay (NCATS)
Several values for one entry are separate records, joined by “and”; a condition that tells them apart may be missing. Identical values can stand only once. Inconclusive results are not listed. Where a call stands in place of a potency, no number is given. A structure can be active in one record and inactive in another. Activity calls are given as the source filed them. Unless noted, calls follow the shape of the dose curve; as a rule, active = well fitted curve in the direction sought with a large enough effect; inconclusive = small, poorly fitted or top-dose-only effect, or another doubt; inactive = no such curve, though single readings can be large; an effect the other way counts as inactive or inconclusive.

How the values were obtained:
[1] = P-glycoprotein substrates identified in KB-3-1 adenocarcinoma cell line, qHTS therapeutic library screen (AID 1346986); conditions: KB-3-1 parental cells viability, CellTiter-Glo, 72 h; series mostly up to 44.5 µM; also: nearly all actives have a fitted effect of over 60% in size;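 also: potency is read from the fitted curve at half-maximal effect; potency is for cytotoxicity meaning loss of cell viability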
Summary of the method: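 KB-3-1 parental cells and P-gp-overexpressing KB-8-5-11 (colchicine omitted during assay) plated at 500 cells/well, dosed in dose-response, incubated 72 h at 37 degree C. CellTiter-Glo luminescence read; KB-8-5-11 also tested with tariquidar.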

[2] = P-glycoprotein substrates identified in KB-8-5-11 adenocarcinoma cell line, qHTS therapeutic library screen (AID 1346987); conditions: KB-8-5-11 (P-gp overexpressing) viability, CellTiter-Glo, 72 h; series mostly up to 44.5 µM; also: nearly all actives have a fitted effect of over 65% in size; also: potency is read from the fitted curve at half-maximal effect
Summary of the method: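 KB-8-5-11: colchicine-selected sub-line of KB-3-1 over-expressing P-gp; assay medium lacked colchicine. 72 h drug exposure at 37 degree C, CellTiter-Glo.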

[3] = NS1 protein of Zika virus - qHTS assay to identify small molecule inhibitors in human HEK 293 cells (AID 1347053); conditions: HEK293 ZIKV MR766 infection, NS1 TR-FRET, 24 h; series mostly up to 46.1 µM; also: nearly all actives have a fitted effect of over 55% in size; also: potency is read from the fitted curve at half-maximal effect
Summary of the method: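 HEK 293; 20 h pre-culture, 37 C/5% CO2; cpd 1 h pre-infection; ZIKV MR766, MOI = 0.5, 24 h, 37 C; TR-FRET NS1 readout (two anti-NS1 Abs); norm. to no-virus vs infected.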

[4] = Natriuretic polypeptide receptor (hNpr1) antagonism - Pilot counterscreen GloSensor control cell line (AID 1347045; calls by dose curve); conditions: HEK293 cGMP GloSensor cells, SNP-stimulated luminescence, 20 min; series mostly up to 38.3 µM
Summary of the method: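 HEK293 cells carrying the GloSensor cGMP sensor (GIP/pGS-40F) were loaded with 2% GloSensor reagent for 2 h, exposed to compounds for 30 min, and then stimulated with 50 uM sodium nitroprusside for 20 min at room temperature.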

[5] = target: Atrial natriuretic peptide receptor 1 (Homo sapiens) (UniProt P16066); test: Natriuretic polypeptide receptor (hNpr1) antagonism - Pilot screen (AID 1347049; calls by dose curve;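 also: agonist-evoked cGMP luminescence read 20 min after hNppA addition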); conditions: hNpr1 cells, antagonist mode cGMP read-out; series mostly up to 57.5 µM
Chain of Atrial natriuretic peptide receptor 1 (Homo sapiens) (P16066 whole entry, looked up): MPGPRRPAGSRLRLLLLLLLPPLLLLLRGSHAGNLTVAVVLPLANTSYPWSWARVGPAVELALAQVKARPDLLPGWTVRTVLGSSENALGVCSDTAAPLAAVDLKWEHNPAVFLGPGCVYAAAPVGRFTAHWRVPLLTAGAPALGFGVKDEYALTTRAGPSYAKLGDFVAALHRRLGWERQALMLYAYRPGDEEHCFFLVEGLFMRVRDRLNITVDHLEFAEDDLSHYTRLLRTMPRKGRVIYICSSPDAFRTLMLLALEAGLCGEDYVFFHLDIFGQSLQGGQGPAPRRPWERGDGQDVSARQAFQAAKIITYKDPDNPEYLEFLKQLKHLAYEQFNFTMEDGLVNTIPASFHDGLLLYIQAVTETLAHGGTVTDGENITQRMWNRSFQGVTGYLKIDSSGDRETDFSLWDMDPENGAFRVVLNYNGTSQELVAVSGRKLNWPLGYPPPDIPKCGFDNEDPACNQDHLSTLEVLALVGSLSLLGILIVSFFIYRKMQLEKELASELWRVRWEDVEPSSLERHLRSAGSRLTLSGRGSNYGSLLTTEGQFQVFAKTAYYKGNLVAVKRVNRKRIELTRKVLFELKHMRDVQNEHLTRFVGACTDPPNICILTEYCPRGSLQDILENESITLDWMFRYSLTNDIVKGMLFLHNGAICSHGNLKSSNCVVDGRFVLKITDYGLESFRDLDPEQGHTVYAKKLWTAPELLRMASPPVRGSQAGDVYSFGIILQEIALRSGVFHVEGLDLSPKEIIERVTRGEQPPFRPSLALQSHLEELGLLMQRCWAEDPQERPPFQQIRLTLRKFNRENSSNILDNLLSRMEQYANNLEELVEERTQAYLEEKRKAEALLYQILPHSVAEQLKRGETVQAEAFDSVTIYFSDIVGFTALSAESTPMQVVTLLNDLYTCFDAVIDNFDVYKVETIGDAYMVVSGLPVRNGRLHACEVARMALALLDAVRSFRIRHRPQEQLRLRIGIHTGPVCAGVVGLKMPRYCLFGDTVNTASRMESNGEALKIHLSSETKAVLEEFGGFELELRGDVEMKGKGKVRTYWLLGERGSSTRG
Summary of the method: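 HEK293 cells co-expressing hNpr1 and the GloSensor pGS-40F cGMP luciferase sensor were preloaded with 2% GloSensor reagent for 2 h. Compounds were added for 30 min at room temperature, then cells were stimulated with 0.1 nM hNppA for 20 min before luminescence readout.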

[6] = target: Atrial natriuretic peptide receptor 2 (Homo sapiens) (UniProt P20594); test: Natriuretic polypeptide receptor (hNpr2) antagonism - Pilot subtype selectivity assay (AID 1347050; calls by dose curve); conditions: NPR2-expressing cells, cGMP antagonist-mode read-out; series mostly up to 38.3 µM
Chain of Atrial natriuretic peptide receptor 2 (Homo sapiens) (P20594 whole entry, looked up): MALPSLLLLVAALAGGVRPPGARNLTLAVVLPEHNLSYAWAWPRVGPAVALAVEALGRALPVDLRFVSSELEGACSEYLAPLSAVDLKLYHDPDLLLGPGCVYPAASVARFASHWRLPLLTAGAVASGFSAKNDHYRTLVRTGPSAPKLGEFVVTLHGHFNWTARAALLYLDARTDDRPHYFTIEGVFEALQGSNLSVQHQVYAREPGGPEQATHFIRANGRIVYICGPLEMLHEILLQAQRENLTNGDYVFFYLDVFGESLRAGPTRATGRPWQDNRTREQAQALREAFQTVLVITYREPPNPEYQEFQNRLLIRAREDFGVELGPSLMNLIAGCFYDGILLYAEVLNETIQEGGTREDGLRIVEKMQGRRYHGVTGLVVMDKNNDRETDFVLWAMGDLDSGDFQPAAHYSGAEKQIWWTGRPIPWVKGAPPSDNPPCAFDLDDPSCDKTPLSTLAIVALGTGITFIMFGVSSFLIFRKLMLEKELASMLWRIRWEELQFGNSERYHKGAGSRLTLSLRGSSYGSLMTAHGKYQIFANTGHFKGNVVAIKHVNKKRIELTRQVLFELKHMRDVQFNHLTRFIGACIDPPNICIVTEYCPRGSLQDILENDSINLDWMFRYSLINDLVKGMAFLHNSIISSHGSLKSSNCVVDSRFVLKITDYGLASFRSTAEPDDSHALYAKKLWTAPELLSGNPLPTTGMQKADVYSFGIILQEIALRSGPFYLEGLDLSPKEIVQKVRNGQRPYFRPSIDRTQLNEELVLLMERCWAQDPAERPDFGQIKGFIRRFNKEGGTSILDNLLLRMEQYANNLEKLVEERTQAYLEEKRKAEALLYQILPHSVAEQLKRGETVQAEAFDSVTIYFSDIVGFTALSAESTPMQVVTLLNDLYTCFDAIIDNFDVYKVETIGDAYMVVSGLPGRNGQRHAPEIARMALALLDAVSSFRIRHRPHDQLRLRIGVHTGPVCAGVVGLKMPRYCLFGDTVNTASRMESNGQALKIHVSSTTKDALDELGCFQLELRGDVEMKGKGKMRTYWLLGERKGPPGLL
Summary of the method: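 cGMP-sensor HEK293/hNpr2 cells; 2% GloSensor reagent 2 h RT; compounds 30 min; baseline luminescence read; 1 nM hNppC agonist 20 min RT; final luminescence read by CCD camera. Antagonism = reduced post-agonist signal.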

[7] = target: T1, Tyrosine-protein phosphatase non-receptor type substrate 1 (Homo sapiens) + Leukocyte surface antigen CD47 (Homo sapiens) (UniProt P78324+Q08722); test: CD47-SIRPalpha protein protein interaction - LANCE assay qHTS validation (AID 1347057; active = well fitted curve in the direction sought with a large enough effect in the signal ratio, with a control signal flat, not every such curve was filed as active; the % refers to the signal ratio); conditions: Recombinant CD47-His / biotin-SIRPalpha, TR-FRET ratio; series mostly up to 38.3 µM
T1 sequence (P78324 whole entry, looked up): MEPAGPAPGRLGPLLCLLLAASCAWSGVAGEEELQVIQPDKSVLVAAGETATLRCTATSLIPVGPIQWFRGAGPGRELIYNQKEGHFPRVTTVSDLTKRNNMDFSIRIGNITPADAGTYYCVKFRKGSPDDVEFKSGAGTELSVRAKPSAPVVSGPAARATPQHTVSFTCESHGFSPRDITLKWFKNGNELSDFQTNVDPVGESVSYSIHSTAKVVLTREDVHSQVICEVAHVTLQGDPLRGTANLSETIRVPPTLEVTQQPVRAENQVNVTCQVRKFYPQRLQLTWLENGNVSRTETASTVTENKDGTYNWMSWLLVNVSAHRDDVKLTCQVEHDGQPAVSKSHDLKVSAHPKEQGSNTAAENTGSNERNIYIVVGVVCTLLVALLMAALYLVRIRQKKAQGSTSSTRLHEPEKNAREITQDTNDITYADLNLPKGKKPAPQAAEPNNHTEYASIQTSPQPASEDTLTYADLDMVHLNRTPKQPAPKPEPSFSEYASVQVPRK
T1 sequence (Q08722 whole entry, looked up): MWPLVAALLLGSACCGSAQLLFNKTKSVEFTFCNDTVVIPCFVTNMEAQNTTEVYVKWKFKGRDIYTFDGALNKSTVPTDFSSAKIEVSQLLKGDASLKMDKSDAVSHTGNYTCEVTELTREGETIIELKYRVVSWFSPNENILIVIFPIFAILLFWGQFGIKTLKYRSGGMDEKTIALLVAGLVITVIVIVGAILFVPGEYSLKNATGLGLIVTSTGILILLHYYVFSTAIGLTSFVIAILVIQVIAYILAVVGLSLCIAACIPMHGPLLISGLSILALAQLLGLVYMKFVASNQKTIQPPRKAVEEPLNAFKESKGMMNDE
Summary of the method: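 First, His-tagged CD47 and Eu-labelled anti-His antibody met the compound for 30 min; next, site-specifically biotinylated SIRPalpha was added for 30 min; finally streptavidin-APC was added before reading the TR-FRET ratio.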

[8] = target: T1, Tyrosine-protein phosphatase non-receptor type substrate 1 (Homo sapiens) + Leukocyte surface antigen CD47 (Homo sapiens); test: CD47-SIRPalpha protein protein interaction - Alpha assay qHTS validation (AID 1347059); conditions: AlphaScreen CD47-His/biotin-SIRPalpha binding, LOPAC; series mostly up to 38.3 µM;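 also: bead proximity luminescence from CD47 binding SIRPalpha after compound preincubation with SIRPalpha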
Summary of the method: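 Soluble extracellular domains: Avi-tag biotinylated SIRPalpha (25 nM) preincubated 30 min RT with compound, then 6His-CD47 (12.5 nM) 30 min; Ni-NTA acceptor and streptavidin donor beads (10 ug/mL) 30 min, AlphaScreen read. PBS pH 7.4, 0.05% IGEPAL.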

## CCOC(=O)O[C@]1(C(=O)OCCl)CC[C@@H]2[C@H]3CCC4=CC(=O)C=C[C@]4(C)[C@@H]3[C@@H](O)C[C@@]21C
[1]
  Potency: inactive
[2]
  Potency: inactive
[3]
  Potency: inactive

## O=C(O)CCc1nc(-c2ccccc2)c(-c2ccccc2)o1
[1]
  Potency: inactive
[4]
  Potency: inactive
[5]
  outcome: inactive
[6]
  outcome: inactive
[7]
  outcome: inactive
[8]
  outcome: inactive

## O=c1cc(-c2cccc3c2Sc2ccccc2S3)oc(N2CCOCC2)c1
[1]
  Potency: inactive
[2]
  Potency: inactive

## COc1cc2c(cc1OC)CN(CCc1ccc(NC(=O)c3cc(OC)c(OC)cc3NC(=O)c3cnc4ccccc4c3)cc1)CC2
[1]
  Potency: inactive
[2]
  Potency: inactive

## CCN(CC)CCNC(=O)c1ccc(N)cc1
[1]
  Potency: inactive
[2]
  Potency: inactive
[4]
  Potency: inactive
[5]
  outcome: inactive
[6]
  outcome: inactive
[3]
  Potency: inactive
[7]
  outcome: inactive
[8]
  outcome: inactive

## COc1ccc2cc(-c3nc(-c4ccc(S(C)=O)cc4)[nH]c3-c3ccncc3)ccc2c1 (stereo not drawn)
[2]
  Potency: inactive

## O=c1ccn([C@@H]2O[C@H](CO)[C@H](O)[C@H]2O)c(=O)[nH]1
[1]
  Potency: inactive
[2]
  Potency: inactive
[3]
  Potency: inactive

## COc1ccc(-c2nc(N3CCOCC3)c3sc(CN(C)c4ncc(C(=O)NO)cn4)cc3n2)cn1
[1]
  Potency: 0.164 µM (active)
[2]
  Potency: 20.9 nM (active) and 231 nM (active)

## CCOC1OC(=O)C[C@H]1NC(=O)[C@@H]1CCCN1C(=O)[C@@H](NC(=O)c1ccc(N)c(Cl)c1)C(C)(C)C (stereo partly drawn)
[1]
  Potency: inactive
[3]
  Potency: inactive

## O=C(O)c1ccccc1C(=O)Nc1ccc(-c2ccccc2)cc1
[1]
  Potency: inactive
[2]
  Potency: inactive
[3]
  Potency: inactive

## Nc1ncnc2ccccc12
[1]
  Potency: inactive
[2]
  Potency: inactive
[3]
  Potency: inactive

## COc1ccc(-c2coc3cc(O)cc(O)c3c2=O)cc1
[1]
  Potency: inactive
[2]
  Potency: inactive
[3]
  Potency: inactive

## CO[C@H]1C[C@@H]2CC[C@@H](C)[C@@](O)(O2)C(=O)C(=O)N2CCCC[C@@H]2C(=O)O[C@H]([C@H](C)C[C@@H]2CC[C@H](OCCO)[C@H](OC)C2)CC(=O)[C@H](C)C=C(C)[C@@H](O)[C@@H](OC)C(=O)[C@H](C)C[C@H](C)C=CC=CC=C1C
[2]
  Potency: 3.32 µM (active)

## CC[C@@H]1C=C(C)C[C@H](C)C[C@H](OC)[C@H]2O[C@@](O)(C(=O)C(=O)N3CCCC[C@@H]3C(=O)O[C@H](C(C)=C[C@@H]3CC[C@H](Cl)[C@H](OC)C3)[C@H](C)[C@@H](O)CC1=O)[C@H](C)C[C@H]2OC
[1]
  Potency: inactive
[3]
  Potency: 23.5 µM (active)

## O=c1c(O)c(-c2ccc(O)cc2)oc2cc(O)cc(O)c12
[1]
  Potency: inactive
[2]
  Potency: inactive

## Cc1cnc(C(=O)O)c[n+]1[O-]
[1]
  Potency: inactive
[2]
  Potency: inactive
[3]
  Potency: inactive

## COc1cc(N2CCC(N3CCN(C)CC3)CC2)ccc1Nc1ncnc(Nc2ccccc2S(=O)(=O)C(C)C)n1
[1]
  Potency: 10.3 µM (active)
[2]
  Potency: 5.9 µM (active) and 9.2 µM (active)

## OC[C@H]1O[C@@H](Oc2cc(O)cc(C=Cc3ccc(O)cc3)c2)[C@H](O)[C@@H](O)[C@H]1O
[1]
  Potency: inactive
[2]
  Potency: inactive
[3]
  Potency: inactive

## O=c1c(-c2ccc(O)cc2)coc2cc(O[C@@H]3O[C@H](CO)[C@H](O)[C@H](O)[C@H]3O)ccc12
[1]
  Potency: inactive
[2]
  Potency: inactive
[3]
  Potency: inactive

## C[C@H](NC(=O)C(=O)Nc1ccccc1C(C)(C)C)C(=O)N[C@@H](CC(=O)O)C(=O)COc1c(F)c(F)cc(F)c1F
[1]
  Potency: inactive
[2]
  Potency: inactive

## O=C(O)Cc1cccc2ccccc12
[2]
  Potency: inactive

## CC[C@H]1OC(=O)[C@H](C)[C@@H](O[C@H]2C[C@@](C)(OC)[C@@H](O)[C@H](C)O2)[C@H](C)[C@@H](O[C@@H]2O[C@H](C)C[C@H](N(C)C)[C@@H]2O)[C@](C)(O)C[C@@H](C)CN(C)[C@H](C)[C@@H](O)[C@]1(C)O
[1]
  Potency: inactive
[2]
  Potency: inactive
[3]
  Potency: inactive

## COc1cccc(-c2cc(=O)c3ccccc3o2)c1N
[1]
  Potency: inactive
[2]
  Potency: inactive
[5]
  outcome: inactive
[3]
  Potency: inactive
[7]
  outcome: inactive
[8]
  outcome: inactive

## CC(=O)CCCCn1c(=O)c2c(ncn2C)n(C)c1=O
[1]
  Potency: inactive
[2]
  Potency: inactive
[5]
  outcome: inactive
[6]
  outcome: inactive
[3]
  Potency: inactive

## CCN(CC)CCOc1ccc(C(=C(Cl)c2ccccc2)c2ccccc2)cc1
[1]
  Potency: inactive
[2]
  Potency: inactive
[3]
  Potency: inactive

## CCN1CCC[C@H]1CNC(=O)c1cc(S(N)(=O)=O)ccc1OC
[1]
  Potency: inactive
[2]
  Potency: inactive
[4]
  Potency: inactive
[5]
  outcome: inactive
[6]
  outcome: inactive
[3]
  Potency: inactive
[7]
  outcome: inactive
[8]
  outcome: inactive

## CNC(=O)c1ccc2cc(C3(O)CCn4cncc43)ccc2c1 (stereo not drawn)
[1]
  Potency: inactive
[3]
  Potency: inactive

## CC1(C)S[C@H]2[C@H](NC(=O)[C@@H](N)c3ccc(O)cc3)C(=O)N2[C@@H]1C(=O)O
[1]
  Potency: inactive
[2]
  Potency: inactive
[3]
  Potency: inactive

## CN(C)CCC=C1c2ccccc2COc2ccc(CC(=O)O)cc21
[1]
  Potency: inactive
[2]
  Potency: inactive

## O=C(O)c1ccc(-c2c[nH]c3ncc(-c4ccccc4)cc23)cc1C1CCCC1
[1]
  Potency: inactive
[2]
  Potency: inactive and 3.66 µM (active)

## CCC(=O)NC[C@H](Cc1ccc(OCCc2nc(-c3ccccc3)oc2C)cc1)NC(C)=CC(=O)c1ccc(C(F)(F)F)cc1
[1]
  Potency: inactive
[2]
  Potency: inactive
